Three compounds from ChEMBL document CHEMBL1961873, “Compounds: GSK PKIS; Assays: Nanosyn kinase panel” (2012) can be followed below.

The target in experiment [1] is T1, Ephrin type-B receptor 2 (Homo sapiens) (UniProt P29323).
T1 sequence (whole entry): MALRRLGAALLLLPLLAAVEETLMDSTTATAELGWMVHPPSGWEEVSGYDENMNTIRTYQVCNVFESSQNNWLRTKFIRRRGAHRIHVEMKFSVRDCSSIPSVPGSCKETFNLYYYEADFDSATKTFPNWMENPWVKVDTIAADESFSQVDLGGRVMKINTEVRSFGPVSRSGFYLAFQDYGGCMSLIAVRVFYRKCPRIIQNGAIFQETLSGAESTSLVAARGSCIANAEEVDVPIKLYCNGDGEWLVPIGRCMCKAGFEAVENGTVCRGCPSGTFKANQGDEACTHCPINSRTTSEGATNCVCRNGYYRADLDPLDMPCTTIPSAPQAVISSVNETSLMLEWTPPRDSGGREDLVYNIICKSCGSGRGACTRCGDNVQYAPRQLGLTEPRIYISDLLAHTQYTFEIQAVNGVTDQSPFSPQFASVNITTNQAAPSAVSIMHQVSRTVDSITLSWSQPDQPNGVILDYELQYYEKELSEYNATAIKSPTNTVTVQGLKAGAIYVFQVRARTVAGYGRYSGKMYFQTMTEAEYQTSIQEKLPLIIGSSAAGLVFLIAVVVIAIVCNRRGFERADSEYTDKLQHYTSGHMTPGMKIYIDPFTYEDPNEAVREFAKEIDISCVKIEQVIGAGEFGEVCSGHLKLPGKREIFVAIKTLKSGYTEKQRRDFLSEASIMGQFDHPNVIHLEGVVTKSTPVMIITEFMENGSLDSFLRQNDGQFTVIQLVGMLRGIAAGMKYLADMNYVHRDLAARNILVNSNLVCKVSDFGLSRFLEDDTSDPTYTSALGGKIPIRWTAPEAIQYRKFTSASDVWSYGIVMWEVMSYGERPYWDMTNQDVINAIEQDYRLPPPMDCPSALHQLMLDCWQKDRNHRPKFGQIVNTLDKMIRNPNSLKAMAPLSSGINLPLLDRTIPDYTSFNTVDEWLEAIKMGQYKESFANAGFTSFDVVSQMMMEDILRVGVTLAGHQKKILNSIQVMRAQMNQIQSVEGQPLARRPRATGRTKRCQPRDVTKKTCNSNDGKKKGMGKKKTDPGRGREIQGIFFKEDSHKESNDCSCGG
The settings on record: at 1 µM.

In experiment [2] the target is T2, Ephrin type-B receptor 3 (Homo sapiens) (UniProt P54753).
T2 sequence (whole entry): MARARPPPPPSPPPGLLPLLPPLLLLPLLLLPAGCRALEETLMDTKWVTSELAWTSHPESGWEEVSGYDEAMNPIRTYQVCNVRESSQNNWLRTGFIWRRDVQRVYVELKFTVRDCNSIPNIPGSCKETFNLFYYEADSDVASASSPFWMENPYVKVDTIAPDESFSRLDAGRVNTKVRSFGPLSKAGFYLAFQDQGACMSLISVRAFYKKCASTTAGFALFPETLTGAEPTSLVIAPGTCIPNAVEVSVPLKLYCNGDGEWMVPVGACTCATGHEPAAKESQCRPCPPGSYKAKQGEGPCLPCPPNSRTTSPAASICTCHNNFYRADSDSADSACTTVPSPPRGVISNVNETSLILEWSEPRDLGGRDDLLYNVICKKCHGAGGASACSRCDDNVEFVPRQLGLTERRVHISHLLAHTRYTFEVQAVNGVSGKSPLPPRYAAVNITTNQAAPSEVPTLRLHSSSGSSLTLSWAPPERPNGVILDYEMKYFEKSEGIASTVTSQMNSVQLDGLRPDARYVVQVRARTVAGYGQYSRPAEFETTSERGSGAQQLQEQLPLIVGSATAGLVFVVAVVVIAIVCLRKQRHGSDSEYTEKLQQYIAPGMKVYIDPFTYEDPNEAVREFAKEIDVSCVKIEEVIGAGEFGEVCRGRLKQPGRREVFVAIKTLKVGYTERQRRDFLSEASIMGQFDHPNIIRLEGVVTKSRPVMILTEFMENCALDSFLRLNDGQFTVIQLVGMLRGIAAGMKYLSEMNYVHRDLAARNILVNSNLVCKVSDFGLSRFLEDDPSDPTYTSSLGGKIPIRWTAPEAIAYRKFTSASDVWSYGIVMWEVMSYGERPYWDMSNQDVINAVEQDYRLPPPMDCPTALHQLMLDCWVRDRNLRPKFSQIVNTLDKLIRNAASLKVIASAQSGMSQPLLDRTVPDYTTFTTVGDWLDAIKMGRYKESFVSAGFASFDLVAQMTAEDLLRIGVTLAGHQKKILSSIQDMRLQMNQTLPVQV
To be noted: at 0.1 µM.

Experiment [3] has as its target T2, Ephrin type-B receptor 3 (Homo sapiens). To be noted: at 1 µM.
Experiment [4] deals with T3, Ephrin type-B receptor 4 (Homo sapiens) (UniProt P54760).
T3 sequence (whole entry): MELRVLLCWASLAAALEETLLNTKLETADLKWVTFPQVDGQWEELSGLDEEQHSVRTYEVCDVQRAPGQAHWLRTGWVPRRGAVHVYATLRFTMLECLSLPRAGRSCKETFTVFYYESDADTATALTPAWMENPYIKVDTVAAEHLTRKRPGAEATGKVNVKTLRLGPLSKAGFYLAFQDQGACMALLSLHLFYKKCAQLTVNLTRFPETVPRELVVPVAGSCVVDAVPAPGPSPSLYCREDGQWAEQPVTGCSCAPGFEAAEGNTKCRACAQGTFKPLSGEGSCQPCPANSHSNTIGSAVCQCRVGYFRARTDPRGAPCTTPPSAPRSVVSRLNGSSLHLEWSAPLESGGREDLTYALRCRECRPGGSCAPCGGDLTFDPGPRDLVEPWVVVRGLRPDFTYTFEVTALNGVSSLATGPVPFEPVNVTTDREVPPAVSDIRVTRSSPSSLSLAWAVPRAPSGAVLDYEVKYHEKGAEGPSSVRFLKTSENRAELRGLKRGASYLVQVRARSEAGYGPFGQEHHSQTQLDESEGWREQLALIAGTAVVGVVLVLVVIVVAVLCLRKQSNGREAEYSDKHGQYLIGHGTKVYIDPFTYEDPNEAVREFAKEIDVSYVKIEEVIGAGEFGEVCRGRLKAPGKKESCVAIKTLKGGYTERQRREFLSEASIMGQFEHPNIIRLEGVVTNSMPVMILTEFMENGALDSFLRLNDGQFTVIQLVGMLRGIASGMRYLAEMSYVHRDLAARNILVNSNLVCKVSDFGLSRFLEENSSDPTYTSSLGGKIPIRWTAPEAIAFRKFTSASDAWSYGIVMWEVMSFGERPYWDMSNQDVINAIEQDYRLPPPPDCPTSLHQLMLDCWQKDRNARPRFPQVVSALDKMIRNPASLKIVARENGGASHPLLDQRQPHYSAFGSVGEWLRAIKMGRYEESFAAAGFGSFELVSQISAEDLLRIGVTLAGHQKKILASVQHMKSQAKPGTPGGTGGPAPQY
The settings on record: at 0.1 µM.

Experiment [5] addresses T3, Ephrin type-B receptor 4 (Homo sapiens). The settings on record: at 1 µM.
Experiment [6] deals with Receptor tyrosine-protein kinase erbB-2 (Homo sapiens) (UniProt P04626). The settings on record: at 0.1 µM.
The target is the same in experiment [7]. To be noted: at 1 µM.
The target of experiment [8] is Receptor tyrosine-protein kinase erbB-4 (Homo sapiens) (UniProt Q15303). The settings on record: at 0.1 µM.
Experiment [9] has the same target. The settings on record: at 1 µM.
Experiment [10] has as its target Tyrosine-protein kinase Fer (Homo sapiens) (UniProt P16591). To be noted: at 0.1 µM.
The target is the same in experiment [11]. To be noted: at 1 µM.
The target in experiment [12] is Tyrosine-protein kinase Fes/Fps (Homo sapiens) (UniProt P07332). To be noted: at 0.1 µM.
The target is the same in experiment [13]. To be noted: at 1 µM.
For experiment [14], the target named is Fibroblast growth factor receptor 1 (Homo sapiens) (UniProt P11362). The settings on record: at 0.1 µM.
The target is the same in experiment [15]. To be noted: at 1 µM.
Experiment [16] addresses Fibroblast growth factor receptor 2 (Homo sapiens) (UniProt P21802). To be noted: at 0.1 µM.
For experiment [17] the target is unchanged. To be noted: at 1 µM.
In experiment [18] the target is Fibroblast growth factor receptor 3 (Homo sapiens) (UniProt P22607). To be noted: at 0.1 µM.
Experiment [19] shares this target. The settings on record: at 1 µM.
The target in experiment [20] is Fibroblast growth factor receptor 4 (Homo sapiens) (UniProt P22455). The settings on record: at 0.1 µM.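 Note: values are mean percent inhibition of FGFR4.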
Sequence of Fibroblast growth factor receptor 4 (Homo sapiens) (P22455 22-802 limits assumed): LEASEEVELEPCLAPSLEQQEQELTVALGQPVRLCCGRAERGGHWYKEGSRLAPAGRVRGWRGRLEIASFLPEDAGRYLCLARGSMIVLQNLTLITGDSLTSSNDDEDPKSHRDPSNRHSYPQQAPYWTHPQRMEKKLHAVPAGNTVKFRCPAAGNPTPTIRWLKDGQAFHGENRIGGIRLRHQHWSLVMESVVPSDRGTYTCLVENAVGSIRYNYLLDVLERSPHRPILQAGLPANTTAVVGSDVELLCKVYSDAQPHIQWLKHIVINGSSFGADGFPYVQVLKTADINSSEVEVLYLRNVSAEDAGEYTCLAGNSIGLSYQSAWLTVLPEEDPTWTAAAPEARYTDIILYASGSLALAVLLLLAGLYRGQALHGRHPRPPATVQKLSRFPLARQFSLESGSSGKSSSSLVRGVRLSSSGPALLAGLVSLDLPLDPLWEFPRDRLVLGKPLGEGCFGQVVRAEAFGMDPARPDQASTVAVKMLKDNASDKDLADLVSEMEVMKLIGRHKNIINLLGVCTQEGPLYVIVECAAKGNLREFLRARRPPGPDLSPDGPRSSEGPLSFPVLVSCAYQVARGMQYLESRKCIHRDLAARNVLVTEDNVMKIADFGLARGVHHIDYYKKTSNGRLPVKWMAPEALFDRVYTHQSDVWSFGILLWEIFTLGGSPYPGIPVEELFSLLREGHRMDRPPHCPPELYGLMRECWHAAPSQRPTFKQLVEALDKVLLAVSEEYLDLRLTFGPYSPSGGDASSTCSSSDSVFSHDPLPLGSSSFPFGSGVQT

Sequence of Fibroblast growth factor receptor 2 (Homo sapiens) (P21802 22-821 limits assumed): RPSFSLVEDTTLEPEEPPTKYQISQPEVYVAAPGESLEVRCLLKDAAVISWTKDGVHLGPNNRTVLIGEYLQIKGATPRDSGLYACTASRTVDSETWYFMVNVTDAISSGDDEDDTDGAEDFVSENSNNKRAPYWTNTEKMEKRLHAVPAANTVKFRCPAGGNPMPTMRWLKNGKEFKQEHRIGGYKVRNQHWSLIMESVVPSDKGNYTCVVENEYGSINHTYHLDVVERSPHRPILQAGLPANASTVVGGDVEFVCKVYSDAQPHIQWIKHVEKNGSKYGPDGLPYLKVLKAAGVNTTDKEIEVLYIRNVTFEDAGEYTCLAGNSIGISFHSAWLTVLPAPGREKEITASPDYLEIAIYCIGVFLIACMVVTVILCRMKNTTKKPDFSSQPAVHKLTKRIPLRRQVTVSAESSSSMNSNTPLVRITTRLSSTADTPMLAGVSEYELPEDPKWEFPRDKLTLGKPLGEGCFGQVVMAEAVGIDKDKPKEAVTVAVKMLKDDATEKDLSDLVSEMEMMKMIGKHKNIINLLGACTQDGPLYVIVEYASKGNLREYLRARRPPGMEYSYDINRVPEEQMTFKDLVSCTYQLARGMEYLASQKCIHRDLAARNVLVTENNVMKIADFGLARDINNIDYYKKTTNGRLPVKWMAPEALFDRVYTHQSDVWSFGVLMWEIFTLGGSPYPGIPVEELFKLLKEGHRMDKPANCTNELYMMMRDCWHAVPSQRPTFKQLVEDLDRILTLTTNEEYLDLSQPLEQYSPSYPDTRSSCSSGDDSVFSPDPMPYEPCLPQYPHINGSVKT
Sequence of Fibroblast growth factor receptor 3 (Homo sapiens) (P22607 23-806 limits assumed): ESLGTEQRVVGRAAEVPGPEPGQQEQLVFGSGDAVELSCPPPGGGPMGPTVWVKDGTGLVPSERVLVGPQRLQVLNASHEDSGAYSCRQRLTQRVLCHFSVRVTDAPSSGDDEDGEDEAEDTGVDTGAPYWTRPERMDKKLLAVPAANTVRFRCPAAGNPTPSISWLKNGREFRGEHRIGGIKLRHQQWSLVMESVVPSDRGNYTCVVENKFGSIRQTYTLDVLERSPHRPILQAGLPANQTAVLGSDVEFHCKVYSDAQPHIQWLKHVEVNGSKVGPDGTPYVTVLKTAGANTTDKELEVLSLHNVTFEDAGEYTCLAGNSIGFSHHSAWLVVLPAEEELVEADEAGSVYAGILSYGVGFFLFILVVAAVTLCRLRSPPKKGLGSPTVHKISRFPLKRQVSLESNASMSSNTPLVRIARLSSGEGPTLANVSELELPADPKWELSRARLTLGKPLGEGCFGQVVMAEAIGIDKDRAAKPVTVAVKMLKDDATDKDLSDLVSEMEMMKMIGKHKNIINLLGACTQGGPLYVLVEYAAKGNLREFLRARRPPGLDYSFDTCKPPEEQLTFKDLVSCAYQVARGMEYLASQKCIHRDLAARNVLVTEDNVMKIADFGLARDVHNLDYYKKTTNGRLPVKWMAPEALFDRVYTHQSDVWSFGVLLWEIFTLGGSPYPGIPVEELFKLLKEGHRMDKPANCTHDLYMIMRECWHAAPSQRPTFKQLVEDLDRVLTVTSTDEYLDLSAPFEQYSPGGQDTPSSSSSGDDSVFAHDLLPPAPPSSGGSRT
Sequence of Fibroblast growth factor receptor 1 (Homo sapiens) (P11362 22-822 limits assumed): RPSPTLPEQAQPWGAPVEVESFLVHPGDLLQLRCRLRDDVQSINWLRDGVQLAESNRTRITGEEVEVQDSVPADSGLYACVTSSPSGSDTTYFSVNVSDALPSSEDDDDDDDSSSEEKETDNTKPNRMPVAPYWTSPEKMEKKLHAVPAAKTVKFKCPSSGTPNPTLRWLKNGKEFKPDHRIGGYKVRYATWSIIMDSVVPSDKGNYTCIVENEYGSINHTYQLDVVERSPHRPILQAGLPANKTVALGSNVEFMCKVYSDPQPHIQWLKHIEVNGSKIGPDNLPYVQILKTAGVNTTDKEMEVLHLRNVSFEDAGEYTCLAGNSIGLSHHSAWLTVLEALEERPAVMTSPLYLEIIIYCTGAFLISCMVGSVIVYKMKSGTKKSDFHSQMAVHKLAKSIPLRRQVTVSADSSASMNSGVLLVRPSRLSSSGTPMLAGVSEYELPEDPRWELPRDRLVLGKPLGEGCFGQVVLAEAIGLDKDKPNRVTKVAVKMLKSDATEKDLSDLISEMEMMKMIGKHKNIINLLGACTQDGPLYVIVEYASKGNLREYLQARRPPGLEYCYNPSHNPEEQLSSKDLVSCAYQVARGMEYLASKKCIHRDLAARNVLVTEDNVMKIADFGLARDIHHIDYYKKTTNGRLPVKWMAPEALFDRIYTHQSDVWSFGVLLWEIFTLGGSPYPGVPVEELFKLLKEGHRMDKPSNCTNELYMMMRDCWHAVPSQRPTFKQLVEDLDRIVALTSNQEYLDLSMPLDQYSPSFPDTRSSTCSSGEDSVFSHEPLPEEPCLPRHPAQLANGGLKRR
Sequence of Receptor tyrosine-protein kinase erbB-4 (Homo sapiens) (Q15303 whole entry): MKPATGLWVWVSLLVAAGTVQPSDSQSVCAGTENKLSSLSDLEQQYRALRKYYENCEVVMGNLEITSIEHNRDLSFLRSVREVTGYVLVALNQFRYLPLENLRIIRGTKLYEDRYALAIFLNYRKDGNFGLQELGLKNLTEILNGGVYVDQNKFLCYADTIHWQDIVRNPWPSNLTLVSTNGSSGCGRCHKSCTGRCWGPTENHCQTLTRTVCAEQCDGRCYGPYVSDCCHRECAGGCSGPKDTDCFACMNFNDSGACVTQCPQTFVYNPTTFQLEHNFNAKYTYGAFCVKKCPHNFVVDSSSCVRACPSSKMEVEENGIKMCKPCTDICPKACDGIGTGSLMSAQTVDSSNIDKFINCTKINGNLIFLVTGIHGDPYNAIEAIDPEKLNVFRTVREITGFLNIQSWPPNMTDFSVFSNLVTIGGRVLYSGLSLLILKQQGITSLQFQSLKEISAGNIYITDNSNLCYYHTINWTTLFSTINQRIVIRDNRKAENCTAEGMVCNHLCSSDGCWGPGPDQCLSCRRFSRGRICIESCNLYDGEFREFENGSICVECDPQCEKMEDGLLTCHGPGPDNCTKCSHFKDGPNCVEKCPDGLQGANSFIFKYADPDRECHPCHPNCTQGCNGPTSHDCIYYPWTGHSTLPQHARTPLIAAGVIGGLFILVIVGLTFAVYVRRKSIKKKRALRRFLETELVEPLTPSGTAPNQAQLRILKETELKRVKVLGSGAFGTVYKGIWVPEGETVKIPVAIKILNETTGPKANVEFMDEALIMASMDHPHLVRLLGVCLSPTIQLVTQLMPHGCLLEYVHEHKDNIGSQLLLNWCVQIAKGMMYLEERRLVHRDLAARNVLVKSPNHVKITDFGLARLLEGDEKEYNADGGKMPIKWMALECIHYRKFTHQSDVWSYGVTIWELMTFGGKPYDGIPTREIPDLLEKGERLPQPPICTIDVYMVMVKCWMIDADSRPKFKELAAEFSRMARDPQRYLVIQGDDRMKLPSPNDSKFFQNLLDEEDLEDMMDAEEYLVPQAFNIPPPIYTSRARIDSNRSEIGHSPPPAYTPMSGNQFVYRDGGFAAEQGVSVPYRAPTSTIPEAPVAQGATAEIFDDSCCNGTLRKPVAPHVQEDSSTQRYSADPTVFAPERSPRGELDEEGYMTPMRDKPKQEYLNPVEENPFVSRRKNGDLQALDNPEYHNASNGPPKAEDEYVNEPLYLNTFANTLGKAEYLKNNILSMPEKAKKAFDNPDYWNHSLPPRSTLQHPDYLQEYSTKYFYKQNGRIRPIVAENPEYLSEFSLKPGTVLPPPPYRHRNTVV

The term inhibition denotes the relative decrease from the control value, in per cent. Take `NS(=O)(=O)c1ccc(-c2ccc3c(NC(=O)C4CC4)n[nH]c3c2)cc1`: the inhibition in experiment [1] is 8.86%; in [2] it was 4.28%; in [3] it was 4.38%; in experiment [4] it was 1.05%; in experiment [5], 3.22%; in [6] it was -0.2%. Moreover, the inhibition is 0.41% in [7]; 8.86% in experiment [8]; 7.66% in [9]; -0.63% in experiment [10]; -0.03% in [11]; 1.35% in experiment [12]. The inhibition in [13] was 2.53%; in experiment [14], 2.31%; in experiment [15], 7.63%; in experiment [16], 7.91%; in experiment [17], 6%; in [18] it was 3.47%. The inhibition in experiment [19] worked out at 5.72%; in [20], 0.67%.

With `NS(=O)(=O)c1ccc(N/C=C2\C(=O)Nc3ccc4ncsc4c32)cc1`, the inhibition in experiment [1] was 18.1%; in experiment [2], 2.97%; in [3], 4.36%; in [4], 0.08%; in [5] it was 8.11%; in experiment [6] it was 2.78%. Besides, the inhibition in experiment [7] was determined as 5.6%; in experiment [8], 8.52%; in experiment [9], 10.8%; in [10], 0.16%; in experiment [11], 13.1%; in experiment [12], 3.55%. Also, the inhibition came to 7.01% in experiment [13]; 5.4% in [14]; 32.8% in [15]; 18.8% in experiment [16]; 53.3% in experiment [17]; 17.1% in experiment [18]. For the same compound, the inhibition is 56.7% in experiment [19] and 1.61% in experiment [20].

`CCn1c(-c2nonc2N)nc2c(C#CCN)ncc(OCCCN)c21`: the inhibition is -5.25% in [1]; -7.45% in experiment [2]; 1.18% in [3]; -2.64% in experiment [4]; -2.62% in [5]; -3.17% in experiment [6]. For the same compound, the inhibition in experiment [7] was 3.87%; in experiment [8], -7.51%; in experiment [9] it was 2.14%; in experiment [10], 5.14%; in [11], 6.76%; in [12], -1.95%. The inhibition in experiment [13] was -1.62%; in experiment [14], -2.75%; in experiment [15], 2.12%; in experiment [16], -1.49%; in experiment [17], 0.4%; in experiment [18] it was -4.55%. For the same compound, the values for the inhibition in experiment [19] and in experiment [20] were -3.83% and -2.34%, respectively.
